From PubChem
Only a sample is shown.
aSyn UTR act – Activators working through SNCA 5'UTR binding (MLPCN); alpha-synuclein 5'UTR reporter, activators screen; AID 1814; activity score, % (tested at 7.5 µM), hits read low; 300,000 compounds, 7.1% hits; in the data active = activity score below about -60%
Of the large screens only hits and unclear results are named; the others gave an inactive call.

Cc1ccc(-c2csc(NC(=O)/C=C/c3ccco3)c2C(=O)O)cc1	aSyn UTR act -79.0
O=C(COC(=O)CCN1C(=O)/C(=C\C=C\c2ccccc2)SC1=S)Nc1ccc(Br)cc1	none
CN(c1ccc(C(=O)NCCSCc2ccco2)cc1)S(C)(=O)=O	aSyn UTR act -75.9
O=C(CSc1nnc(-c2ccccc2Br)o1)N1CCOCC1	aSyn UTR act -111
O=C(CN1C(=O)S/C(=C\C=C\c2ccccc2)C1=O)N1CCOCC1	aSyn UTR act -126.3
CSc1nc(Cl)cc(Nc2ccc(O)cc2)n1	aSyn UTR act -79
Cc1cc(C)n(CC(=O)NC2CCCc3c2cnn3-c2ccc(C)c(C)c2)n1 (stereo not given)	aSyn UTR act -84.2
Cc1ccc(N(C)S(=O)(=O)c2ccc(-c3cnc(C4CC4)o3)cc2)cc1	none
Brc1ccc(N=Nc2ccc3ccccc3n2)cc1	none
CCN(C(=O)C1=COCCO1)c1nc2c(C)cccc2s1	aSyn UTR act -83.9
CCOC(=O)C1CCCCN1C(=O)CCc1c(C)nc2cc(-c3ccccc3)nn2c1C (stereo not given)	none
C/C(=N\NC(=O)c1cc(-c2ccc(C)s2)[nH]n1)c1ccco1	aSyn UTR act -168
O=[N+]([O-])c1cccc2ccc(/C=C/c3ccc(C(F)(F)F)cc3)nc12	aSyn UTR act -94
C/C(=N/NC(=O)c1ccccn1)c1ccc(O)cc1	aSyn UTR act -90
Cc1[nH]nc2nc(SCC(=O)NC3CCCCC3)n(-c3ccc(Br)cc3)c(=N)c12	none
Cc1c(C(=O)N2C[C@@H](C)O[C@@H](C)C2)oc2c(F)cccc12	aSyn UTR act -73.4
c1ccc(-c2noc(-c3cccnc3)n2)cc1	aSyn UTR act -198
Cc1cc(C)c2c(NC(=O)CCl)nn(C)c2n1	aSyn UTR act -65.3
COc1ccc(-c2cnnc(N/N=C/c3ccc(O)c(O)c3)n2)cc1	aSyn UTR act -90.2
CC(=O)Nc1sc(N/N=C\c2ccccc2Cl)nc1-c1cccs1	aSyn UTR act -141.3
CC(C)Cc1cc(C(=O)Nc2ccc(F)cc2F)no1	aSyn UTR act -138.6
O=C1N=C(N2CCCCC2)S/C1=C/C1=Cc2ccccc2OC1	aSyn UTR act -103
CCOC(=O)c1cnc2c(-c3cccc(Br)c3)cnn2c1C	aSyn UTR act -126.9
O=C(N/N=C/c1cn(-c2cccs2)nc1-c1ccccc1)c1ccccc1Br	aSyn UTR act -73.4
O=C(Nc1ccccc1)Nc1ccc2c(c1)CCC2	aSyn UTR act -135
COc1cc2c(cc1NC(=O)COC(=O)C(CCSC)NC(=O)c1ccccc1Cl)oc1ccccc12 (stereo not given)	aSyn UTR act -135.7
O=C(CSCc1cccc(F)c1)N1CCN(c2ccccc2)CC1	aSyn UTR act -199
CCCC(=O)Nc1ccc2nn(-c3ccc(OC)cc3)nc2c1	aSyn UTR act -121
CC(C)c1ccccc1NC(=O)COC(=O)CCN1C(=O)/C(=C\C=C\c2ccccc2)SC1=S	none
COc1ccccc1-c1nc(-c2ccc(Br)o2)no1	aSyn UTR act -95
CCCCc1ccc(NC(=O)CC(C)C)cc1	aSyn UTR act -70
Cc1ccc(C(=O)NCCc2cccs2)cc1	none
Cc1ncoc1C(=O)Nc1ccc(Oc2ccccc2)cc1	aSyn UTR act -104
CCOC(=O)c1ccc(COC(=O)c2ccc(-c3nnc(-c4ccccc4)o3)cc2)o1	aSyn UTR act -91
CCC(C(=O)Nc1ccc2c(c1)OCCO2)n1nnc2ccccc2c1=O (stereo not given)	aSyn UTR act -133
Cc1cc(C)c2nc(N(CCCN(C)C)C(=O)C3=COCCO3)sc2c1	aSyn UTR act -90.8
Cn1c(N)c(C(C[N+](=O)[O-])c2c(F)cccc2Cl)c(=O)n(C)c1=O (stereo not given)	aSyn UTR act -65.6
Cc1ccccc1NC(=O)c1onc2c1CCCC2	aSyn UTR act -131
Cc1ccc(OCn2c(=O)sc3ccccc32)cc1	aSyn UTR act -157.5
CC1Sc2ccc(C(=O)Nc3ccccc3OC(F)F)cc2NC1=O (stereo not given)	aSyn UTR act -81
COc1cccc(/C=N/n2cnc3cc(C)c(C)cc32)c1OC	aSyn UTR act -97
COc1ccccc1/C=C/c1nc2ccccc2c(=O)o1	aSyn UTR act -107
O=C(NC1CCCCCC1)c1ccc(OCC2CCCO2)cc1 (stereo not given)	aSyn UTR act -97.2
c1ccc2c(-n3cccn3)cccc2c1	aSyn UTR act -83
C/C(=N\Nc1nnc2c3ccccc3n(C)c2n1)c1ccc(C)o1	aSyn UTR act -85
O=C(NC(=S)Nc1cccc(F)c1)c1cccc([N+](=O)[O-])c1	aSyn UTR act -109
FC(F)Oc1ccccc1/C=N/Nc1nc2ccccc2o1	aSyn UTR act -165.2
CCC(Sc1nncn1C)C(=O)Nc1nnc(-c2ccccc2Cl)s1 (stereo not given)	aSyn UTR act -64
COc1ccc(-c2csc(NC(=O)COC(=O)c3ccco3)n2)cc1	aSyn UTR act -139.9
COc1cccc2oc3ccc(C#Cc4ccccn4)cc3c(=O)c12	aSyn UTR act -71
O=C(CNS(=O)(=O)c1cccs1)N1CCc2ccccc2C1	aSyn UTR act -72.3
C=C(C)C(=O)Nc1nnc(-c2cccs2)s1	aSyn UTR act -94
O=C(CSc1nnc(-c2cccnc2)o1)Nc1cccc(F)c1	aSyn UTR act -86.2
Cc1ccc(-c2ccc(SCC(=O)Nc3ccc4c(c3)OCCO4)nn2)cc1	aSyn UTR act -97.8
COC(=O)C1CCCCN1C(=O)c1ccc2oc(Cc3ccccc3)nc2c1 (stereo not given)	aSyn UTR act -87.9
CC(=O)Nc1cccc(-c2csc(Nc3ccc(C)cn3)n2)c1	aSyn UTR act -65.9
